From PubChem BioAssay
The source made the active and inactive calls.

Key:
[1] = binders of probe aFSTL3 on microarray, primary screen, stem cell growth factor project, biochemical, small-molecule microarray, fluorescence 635/667 (AID 1064); conditions: higher = more signal;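 note: measures binding of the biotinylated anti-FSTL3 antibody to printed compounds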
[2] = binders from COS7 lysate, DM2A8 probe, primary screen, torsin A project, cell lysate, small-molecule microarray, fluorescence 635/667 (AID 1065); conditions: higher = more signal, COS7 lysate expressing mutant human TOR1A
[3] = binders of probe aFGF2 on microarray, primary screen, stem cell growth factor project, biochemical, small-molecule microarray, fluorescence 635/667 (AID 1067); conditions: higher = more signal;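 note: measures binding of biotinylated aFGF2 protein to printed compounds on slides; z-score merges feature fluorescence and signal-to-noise across triplicate slides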
[4] = binders of probe aFGF10 on microarray, primary screen, stem cell growth factor project, biochemical, small-molecule microarray, fluorescence 635/667 (AID 1071); conditions: higher = more signal;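 note: score merges 667 nm spot intensity and signal to noise from triplicate slides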
[5] = target: Neurogenic locus notch homolog protein 2 (Homo sapiens) (UniProt Q04721); assay: Notch2 binders on small-molecule microarrays, primary screen, biochemical, small-molecule microarray, 635 nm fluorescence, stem cell growth factors (AID 1073); conditions: Notch2 binding, higher = more signal
Sequence of Neurogenic locus notch homolog protein 2 (Homo sapiens) (Q04721 whole entry, looked up, canonical isoform): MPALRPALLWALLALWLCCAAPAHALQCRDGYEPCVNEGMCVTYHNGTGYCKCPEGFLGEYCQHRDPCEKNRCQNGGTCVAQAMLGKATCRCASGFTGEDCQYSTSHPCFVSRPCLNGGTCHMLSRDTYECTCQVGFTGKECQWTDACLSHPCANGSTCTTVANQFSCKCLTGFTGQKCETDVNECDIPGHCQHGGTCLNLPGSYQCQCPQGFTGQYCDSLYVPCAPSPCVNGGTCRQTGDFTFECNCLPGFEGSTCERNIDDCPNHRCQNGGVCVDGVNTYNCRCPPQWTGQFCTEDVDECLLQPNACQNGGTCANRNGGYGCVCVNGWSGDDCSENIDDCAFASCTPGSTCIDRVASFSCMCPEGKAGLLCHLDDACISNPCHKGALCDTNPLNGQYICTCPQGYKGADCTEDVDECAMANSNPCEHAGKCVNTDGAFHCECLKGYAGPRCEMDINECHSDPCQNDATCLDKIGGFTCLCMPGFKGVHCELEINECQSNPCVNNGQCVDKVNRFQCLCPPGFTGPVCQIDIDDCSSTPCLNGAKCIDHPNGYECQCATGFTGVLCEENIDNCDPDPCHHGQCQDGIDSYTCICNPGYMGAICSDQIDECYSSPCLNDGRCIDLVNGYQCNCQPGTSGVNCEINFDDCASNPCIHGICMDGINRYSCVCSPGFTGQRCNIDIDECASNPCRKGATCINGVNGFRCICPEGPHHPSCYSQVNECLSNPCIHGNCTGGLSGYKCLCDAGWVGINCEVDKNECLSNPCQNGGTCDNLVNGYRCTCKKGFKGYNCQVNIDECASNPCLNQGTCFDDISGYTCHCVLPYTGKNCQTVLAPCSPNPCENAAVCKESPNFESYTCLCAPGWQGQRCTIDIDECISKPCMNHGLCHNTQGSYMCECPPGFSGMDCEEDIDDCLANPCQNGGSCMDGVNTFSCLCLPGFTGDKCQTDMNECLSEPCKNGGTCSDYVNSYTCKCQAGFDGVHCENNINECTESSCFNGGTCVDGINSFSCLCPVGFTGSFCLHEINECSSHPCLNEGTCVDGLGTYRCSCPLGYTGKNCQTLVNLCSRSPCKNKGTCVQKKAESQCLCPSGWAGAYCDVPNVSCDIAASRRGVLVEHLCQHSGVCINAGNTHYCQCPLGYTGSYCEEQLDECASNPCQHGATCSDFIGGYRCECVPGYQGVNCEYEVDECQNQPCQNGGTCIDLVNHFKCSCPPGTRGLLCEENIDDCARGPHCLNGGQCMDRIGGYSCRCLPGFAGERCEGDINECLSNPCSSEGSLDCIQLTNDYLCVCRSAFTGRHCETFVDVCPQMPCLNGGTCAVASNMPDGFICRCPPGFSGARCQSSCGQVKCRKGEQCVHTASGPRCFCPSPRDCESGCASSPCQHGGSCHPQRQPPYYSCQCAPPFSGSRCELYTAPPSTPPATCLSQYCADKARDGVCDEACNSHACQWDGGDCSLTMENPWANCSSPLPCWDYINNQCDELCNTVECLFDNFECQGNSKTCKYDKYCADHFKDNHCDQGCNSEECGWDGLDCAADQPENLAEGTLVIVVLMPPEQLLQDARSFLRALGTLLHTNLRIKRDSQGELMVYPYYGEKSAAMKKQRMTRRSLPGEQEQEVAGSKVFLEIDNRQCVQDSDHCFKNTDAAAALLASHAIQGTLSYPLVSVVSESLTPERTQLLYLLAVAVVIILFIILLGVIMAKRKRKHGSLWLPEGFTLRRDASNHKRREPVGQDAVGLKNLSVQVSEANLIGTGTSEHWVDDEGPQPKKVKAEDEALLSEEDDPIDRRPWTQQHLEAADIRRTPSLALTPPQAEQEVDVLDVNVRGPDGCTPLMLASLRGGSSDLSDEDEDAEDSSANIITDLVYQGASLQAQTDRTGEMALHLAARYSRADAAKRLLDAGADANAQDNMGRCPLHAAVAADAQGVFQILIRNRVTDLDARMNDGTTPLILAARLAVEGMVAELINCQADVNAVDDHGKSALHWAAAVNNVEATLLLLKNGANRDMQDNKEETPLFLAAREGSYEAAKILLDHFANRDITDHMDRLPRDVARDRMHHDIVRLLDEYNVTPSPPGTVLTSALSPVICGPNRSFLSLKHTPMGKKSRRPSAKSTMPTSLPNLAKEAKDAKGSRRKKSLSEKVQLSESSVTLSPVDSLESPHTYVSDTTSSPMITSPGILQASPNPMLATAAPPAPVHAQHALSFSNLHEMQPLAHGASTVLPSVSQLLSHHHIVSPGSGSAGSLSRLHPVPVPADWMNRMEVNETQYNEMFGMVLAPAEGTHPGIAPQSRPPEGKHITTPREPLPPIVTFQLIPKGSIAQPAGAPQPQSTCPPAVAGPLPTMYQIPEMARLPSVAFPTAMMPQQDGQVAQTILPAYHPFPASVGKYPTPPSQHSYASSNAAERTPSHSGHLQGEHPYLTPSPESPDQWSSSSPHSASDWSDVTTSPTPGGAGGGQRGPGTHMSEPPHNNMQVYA

[6] = target: Pro-neuregulin-1, membrane-bound isoform (Homo sapiens) (UniProt Q02297); assay: NRG1 binders on small-molecule microarrays, primary screen, psychiatric disease protein project, biochemical, small-molecule microarray, fluorescence 635/667 (AID 1075); conditions: NRG1 binding, 635 nm fluorescence, higher = more signal;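 note: score combines 667 nm spot fluorescence with signal to noise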
Sequence of Pro-neuregulin-1, membrane-bound isoform (Homo sapiens) (Q02297 whole entry, looked up, the tested form may be a part, canonical isoform): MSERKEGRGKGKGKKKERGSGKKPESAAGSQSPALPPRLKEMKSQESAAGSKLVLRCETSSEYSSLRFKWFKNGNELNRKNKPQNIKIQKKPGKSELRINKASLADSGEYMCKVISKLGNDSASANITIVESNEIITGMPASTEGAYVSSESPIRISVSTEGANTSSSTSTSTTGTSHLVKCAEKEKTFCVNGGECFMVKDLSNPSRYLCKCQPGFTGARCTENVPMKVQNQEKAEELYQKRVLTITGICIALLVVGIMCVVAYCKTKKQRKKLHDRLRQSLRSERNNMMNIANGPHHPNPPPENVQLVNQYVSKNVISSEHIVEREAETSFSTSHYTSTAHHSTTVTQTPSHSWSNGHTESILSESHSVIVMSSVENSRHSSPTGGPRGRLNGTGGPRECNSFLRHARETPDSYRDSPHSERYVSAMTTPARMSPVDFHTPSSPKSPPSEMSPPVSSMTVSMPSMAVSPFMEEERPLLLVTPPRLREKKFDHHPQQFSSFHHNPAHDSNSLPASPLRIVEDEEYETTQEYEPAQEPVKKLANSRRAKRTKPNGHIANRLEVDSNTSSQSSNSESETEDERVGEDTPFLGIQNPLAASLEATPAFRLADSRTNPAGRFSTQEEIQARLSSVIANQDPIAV

[7] = tested on: Neuregulin-1 EGF-like domain; assay: binders of neuregulin-1 EGF-like domain, primary screen, biochemical, small-molecule microarray, 635 nm fluorescence (AID 1081); conditions: small-molecule microarray binding, higher = more signal;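 note: binding of the protein to compounds printed on small-molecule microarray slides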
[8] = FRG1 promoter luciferase signal modulators, primary screen, FRG1 inhibition for FSHD, cell-based, C2C12 myotubes, firefly/Renilla luciferase, luminescence (AID 1084); conditions: higher = more signal, called active from +8 up or from −8 down
[9] = binders of probe aFST on microarray, primary screen, stem cell growth factor project, biochemical, small-molecule microarray, fluorescence 635/667 (AID 1086); conditions: higher = more signal;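 note: score merges 667 nm fluorescence with signal-to-noise of each printed compound spot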
[10] = binders of probe aHhip on microarray, primary screen, stem cell growth factor project, biochemical, small-molecule microarray, fluorescence 635/667 (AID 1087); conditions: higher = more signal;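 note: score merges spot fluorescence at 667nm with spot signal to noise ratio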
[11] = tested on: PRMT1 (protein arginine N-methyltransferase 1); assay: PRMT1 binders on small-molecule microarrays, primary screen, biochemical, small-molecule microarray, 635 nm fluorescence (AID 1088); conditions: small-molecule microarray binding, higher = more signal;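 note: binding of Prmt1 protein to compounds spotted on small-molecule microarray slides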
[12] = yeast growth modulation, basal conditions, primary screen, YJM789 clinical isolate, OD600, 24 h (AID 1089);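 note: growth of clinical yeast isolate S. cerevisiae YJM 789 seeded 1000 cells per well; test concentration not given here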; conditions: S. cerevisiae YJM789 growth, higher = more signal, called active from +8 up or from −8 down
[13] = fission yeast growth modulation, primary screen, strain 972, OD600, 24 h, no modulator (AID 1090);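 note: basal condition with compound alone and no growth modifier present; test concentration not given here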; conditions: S. pombe 972 growth, higher = more signal, called active from +8 up or from −8 down
[14] = S. cerevisiae growth modulation with rapamycin, primary screen, strain BY4716, OD600, 96 h (AID 1091); conditions: higher = more signal, called active from +8 up or from −8 down; note: test concentration not given here
[15] = target: Torsin-1A-interacting protein 2 (Homo sapiens) (UniProt Q8NFQ8); assay: LULL1 binders on small-molecule microarray, primary screen, cell lysate, human LULL1 lysate, 635/667 nm fluorescence (AID 1092); conditions: hLULL1 lysate binding, 635 nm fluorescence, higher = more signal;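 note: probe is lysate of COS7 cells overexpressing human LULL1; score merges per-feature 667 nm fluorescence with signal-to-noise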
Sequence of Torsin-1A-interacting protein 2 (Homo sapiens) (Q8NFQ8 whole entry, looked up): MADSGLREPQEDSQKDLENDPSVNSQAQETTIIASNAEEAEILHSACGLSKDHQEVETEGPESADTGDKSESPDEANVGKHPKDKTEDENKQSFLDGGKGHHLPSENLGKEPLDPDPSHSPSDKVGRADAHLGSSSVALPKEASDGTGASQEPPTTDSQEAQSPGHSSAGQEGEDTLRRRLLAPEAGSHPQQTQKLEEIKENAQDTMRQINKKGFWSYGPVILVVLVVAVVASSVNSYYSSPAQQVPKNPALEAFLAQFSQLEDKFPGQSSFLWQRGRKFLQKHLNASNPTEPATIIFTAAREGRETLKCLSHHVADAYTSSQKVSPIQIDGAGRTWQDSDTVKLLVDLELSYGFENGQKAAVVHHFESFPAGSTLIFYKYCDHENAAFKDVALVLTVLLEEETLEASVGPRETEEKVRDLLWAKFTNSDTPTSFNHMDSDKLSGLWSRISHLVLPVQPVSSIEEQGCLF

[16] = E. coli growth modulation, two-sided OD650, primary screen, E. coli filamentation project, strain DRC41, 24 h (AID 1093); conditions: OD650, 24 h, higher = more signal, called active from +8 up or from −8 down;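 note: MC1000 strain lacking acrAB efflux and sulA so SOS filamentation is blocked; test concentration not given here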
[17] = small-molecule microarray binders of probe aLefty2, primary screen, biochemical, biotinylated probe, 635/667 nm fluorescence (AID 1094); conditions: higher = more signal;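 note: score merges spot fluorescence near 667 nm with spot signal-to-noise ratio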
[18] = tested on: Noggin (protein binding on small-molecule microarray); assay: Noggin binders on small-molecule microarray, primary screen, biochemical, 635/667 nm fluorescence (AID 1095); conditions: 635 nm fluorescence, higher = more signal;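 note: score merges 667 nm feature fluorescence with signal to noise over triplicate slides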
[19] = target: Neurogenic locus notch homolog protein 3 (Homo sapiens) (UniProt Q9UM47); assay: NOTCH3 binders on small-molecule microarray, primary screen, biochemical, 635/667 nm fluorescence (AID 1096); conditions: NOTCH3 binding, 635 nm fluorescence, higher = more signal
[20] = small-molecule microarray binders of probe aEGFR, primary screen, biochemical, biotinylated probe, 635/667 nm fluorescence (AID 1097); conditions: higher = more signal;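 note: probe is a biotinylated anti-EGFR antibody binding compounds printed on slides; score combines fluorescence near 667 nm and signal to noise of each spot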

Row | Compound | composite z-score [1] | composite z-score [2] | composite z-score [3] | composite z-score [4] | composite z-score [5] | composite z-score [6] | composite z-score [7] | z-score [8] | composite z-score [9] | composite z-score [10] | composite z-score [11] | z-score [12] | z-score [13] | z-score [14] | composite z-score [15] | z-score [16] | composite z-score [17] | composite z-score [18] | composite z-score [19] | composite z-score [20]
1 | C=CCOC(=O)[C@H]1[C@@H]2C(=O)O[C@@H](c3ccccc3)[C@@H](c3ccccc3)N2[C@@H](c2ccc(OCCOC(=O)[C@H]3C[C@H]4C(=O)N[C@@H](CCCCNC(C)=O)C(=O)N4[C@H]3c3cccc(OCCO)c3)cc2)[C@]12C(=O)Nc1ccc(I)cc12 | 0.276 | 1.01 | -0.144 | 0.818 | 0.656 | 1.29 | 1.26 | 0.29 (inactive) | 2.65 | 0.215 | 1.55 | 1.15 (inactive) | 1.14 (inactive) | 4.54 (inactive) | 2.18 | 1.44 (inactive) | -0.431 | 1.87 | 1.1 | -0.336
2 | CCOC(=O)C1=C[C@@H](C(C)(C)C)N(S(=O)(=O)c2ccc(C)cc2)[C@H]1c1ccc(C)cc1 | -0.173 | 0.577 | 0.135 | 1.13 | 1.68 | 0.877 | 0.894 | -2.53 (inactive) | 1.8 | 0.245 | 1.54 | -0.582 (inactive) | 0.0598 (inactive) | 0.632 (inactive) | 3.25 | -1.38 (inactive) | 0.273 | 0.552 | 1.02 | 0.157
3 | COc1ccc(C(=O)Nc2cccc(CN3C(=O)[C@@]4(O[C@@H](CC(=O)N(CCO)Cc5ccccc5)[C@H]([Si](C)(C)c5ccc(OC)cc5)[C@H]4C)c4ccccc43)c2)cc1 | -0.117 | 0.741 | -0.119 | 0.079 | -0.342 | 0.585 | 1.09 | -2.55 (inactive) | -0.141 | 0.0274 | 0.931 | -1.42 (inactive) | -0.9 (inactive) | 2.85 (inactive) | 1.94 | 0.904 (inactive) | -0.175 | 0.8 | 0.487 | -0.201
4 | COC(=O)[C@@]1(Cc2ccc(F)cc2)[C@H]2c3cc(C(=O)N4CCCC4)n(C)c3C[C@H]2CN1C(=O)c1ccccc1 | 1.18 | 0.155 | 0.404 | 0.779 | 1.69 | 2.15 | 1.34 | -0.234 (inactive) | 0.951 | -0.0645 | 0.579 | -0.42 (inactive) | 0.252 (inactive) | -0.658 (inactive) | 3.25 | 0.508 (inactive) | 0.744 | -0.662 | 0.405 | -0.0259
5 | CC1CC/C=C\[C@H]2OC34C=CCN(C(C)(C)C)C(=O)[C@H]3N(C(CO)C(C)C)C(=O)[C@@H]4C2C(=O)O1 (stereo not given in full) | -0.259 | 2.01 | -0.141 | 0.323 | -0.147 | 0.867 | 1.5 | 1.44 (inactive) | -0.0219 | -0.318 | -0.447 | -1.38 (inactive) | -0.429 (inactive) | -0.851 (inactive) | 2.5 | -0.515 (inactive) | -0.147 | 0.476 | 0.551 | -0.0968
6 | CCCCC(=C=CC[C@H](O)c1ccc(OCCO)cc1)C[C@H](O)COCc1ccccc1 | -0.117 | -0.366 | -0.0409 | 0.692 | -0.238 | 1.06 | 0.879 | -0.947 (inactive) | -0.0834 | 0.152 | 0.857 | 0.85 (inactive) | -1.43 (inactive) | -0.374 (inactive) | 1.36 | 0.125 (inactive) | -0.116 | 0.395 | -0.36 | 0.0028
7 | NC(=O)[C@H]1[C@@H]2C(=O)O[C@@H](c3ccccc3)[C@@H](c3ccccc3)N2[C@@H](c2ccc(O)cc2)[C@]12C(=O)Nc1ccc(C#CC3=CCCCC3)cc12 | 0.124 | 0.813 | -0.0979 | -0.105 | -0.734 | 1.22 | 1.25 | 1.23 (inactive) | 0.0569 | -0.406 | 1.45 | 1.42 (inactive) | 0.481 (inactive) | 2.1 (inactive) | 2.83 | -1.32 (inactive) | -0.185 | 0.186 | 0.169 | -0.186
8 | C=CCN1C(=O)[C@@]2(O[C@@H](CCO)[C@H]([Si](C)(C)c3ccc(OC)cc3)[C@H]2C)c2cc(N3CCOC3=O)ccc21 | -0.0204 | 0.0241 | -0.0455 | 0.448 | 0.165 | 1.21 | 1.09 | -1.66 (inactive) | 0.162 | -0.236 | 0.989 | 1.53 (inactive) | 0.885 (inactive) | 9.68 (active) | 1.86 | 0.976 (inactive) | -0.0755 | -0.355 | 0.347 | -0.134
9 | O=C1NC(=O)C2C1C=CC(C(O)c1ccccn1)N2Nc1ccc(Cl)cc1Cl (stereo not given) | -0.0358 | -0.0795 | -0.0132 | 0.895 | 1.16 | 1.36 | 0.626 | 0.362 (inactive) | 0.737 | 0.154 | 0.195 | -1.09 (inactive) | 0.154 (inactive) | -0.458 (inactive) | 3.35 | -0.402 (inactive) | 0.091 | -0.291 | 0.259 | -0.0271
10 | CC(C)[C@H]1NC(=O)[C@@]23C(=O)N[C@@H](Cc4ccccc4)C2[C@H](C)[C@@]2(C)O[C@H]2C3/C=C/C/C=C\CNC(=O)[C@H](Cc2ccccc2)NC1=O (stereo not given in full) | -0.264 | 0.425 | -0.0462 | 1.01 | 0.878 | 0.781 | 0.957 | 0.304 (inactive) | 0.353 | 0.235 | 1.53 | -0.155 (inactive) | -0.228 (inactive) | 0.246 (inactive) | 2.68 | 0.317 (inactive) | -0.052 | 0.877 | 1.08 | 0.0354
11 | CCCCC(=O)N(CCN1CCOCC1)[C@@H]1CC(C(=O)NCCO)=C[C@H](Oc2c(I)cc(CO)cc2OC)[C@H]1O | -0.725 | 0.151 | -0.146 | 0.511 | 0.555 | 0.171 | 0.384 | 0.912 (inactive) | 0.0126 | -0.549 | 0.729 | 0.0164 (inactive) | -0.393 (inactive) | 0.0883 (inactive) | 0.322 | 1.3 (inactive) | -0.301 | 0.26 | 0.232 | -0.152
12 | C#C[C@@H](CC)O[Si](C#CCCCC#N)(C(C)C)C(C)C | 0.0465 | 0.934 | -0.0891 | -0.146 | -0.604 | 0.873 | 0.74 | -0.0405 (inactive) | -0.241 | -0.236 | 1.12 | -13.2 (active) | -20.1 (active) | -3.15 (inactive) | 2.2 | 0.619 (inactive) | -0.0257 | -0.298 | 0.398 | -0.128
